Measured values reported in the supplement of paper PMC11732987, “Enantioselective OTUD7B fragment discovery through chemoproteomics screening and high-throughput optimisation” (Communications Chemistry, 2025).

Experiments:
Test in all cases: log2 ratio of Biotin-Ahx-Ub-VS probe labelling (fragment/DMSO); higher = less target engagement (more negative = stronger competition), active = hit call of the paper (q ≤ 0.05, log2 ratio ≤ -1)
Conditions in all cases: compound concentration: 200 uM; treatment time: 3 h
USP34 = USP34 (UniProt Q70CQ2)
Outline: (§1)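 Each value is an average log2 ratio of fragment to vehicle, tested by unpaired t-test. The underlying Spectronaut label-free quantities were global-median-normalised, and only proteins with ≥2 unique peptides were included. Triplicate HEK293T lysate samples (495 µg) were exposed to fragment at 200 µM or vehicle for 3 h, then to Biotin-Ahx-Ub-VS at 0.5 µM final for 1 h, before NeutrAvidin enrichment of labelled DUBs, LysC and trypsin digestion, and diaPASEF LC-MS/MS.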

USP36 = target: T1, USP36 (UniProt Q9P275)
T1 sequence (whole entry): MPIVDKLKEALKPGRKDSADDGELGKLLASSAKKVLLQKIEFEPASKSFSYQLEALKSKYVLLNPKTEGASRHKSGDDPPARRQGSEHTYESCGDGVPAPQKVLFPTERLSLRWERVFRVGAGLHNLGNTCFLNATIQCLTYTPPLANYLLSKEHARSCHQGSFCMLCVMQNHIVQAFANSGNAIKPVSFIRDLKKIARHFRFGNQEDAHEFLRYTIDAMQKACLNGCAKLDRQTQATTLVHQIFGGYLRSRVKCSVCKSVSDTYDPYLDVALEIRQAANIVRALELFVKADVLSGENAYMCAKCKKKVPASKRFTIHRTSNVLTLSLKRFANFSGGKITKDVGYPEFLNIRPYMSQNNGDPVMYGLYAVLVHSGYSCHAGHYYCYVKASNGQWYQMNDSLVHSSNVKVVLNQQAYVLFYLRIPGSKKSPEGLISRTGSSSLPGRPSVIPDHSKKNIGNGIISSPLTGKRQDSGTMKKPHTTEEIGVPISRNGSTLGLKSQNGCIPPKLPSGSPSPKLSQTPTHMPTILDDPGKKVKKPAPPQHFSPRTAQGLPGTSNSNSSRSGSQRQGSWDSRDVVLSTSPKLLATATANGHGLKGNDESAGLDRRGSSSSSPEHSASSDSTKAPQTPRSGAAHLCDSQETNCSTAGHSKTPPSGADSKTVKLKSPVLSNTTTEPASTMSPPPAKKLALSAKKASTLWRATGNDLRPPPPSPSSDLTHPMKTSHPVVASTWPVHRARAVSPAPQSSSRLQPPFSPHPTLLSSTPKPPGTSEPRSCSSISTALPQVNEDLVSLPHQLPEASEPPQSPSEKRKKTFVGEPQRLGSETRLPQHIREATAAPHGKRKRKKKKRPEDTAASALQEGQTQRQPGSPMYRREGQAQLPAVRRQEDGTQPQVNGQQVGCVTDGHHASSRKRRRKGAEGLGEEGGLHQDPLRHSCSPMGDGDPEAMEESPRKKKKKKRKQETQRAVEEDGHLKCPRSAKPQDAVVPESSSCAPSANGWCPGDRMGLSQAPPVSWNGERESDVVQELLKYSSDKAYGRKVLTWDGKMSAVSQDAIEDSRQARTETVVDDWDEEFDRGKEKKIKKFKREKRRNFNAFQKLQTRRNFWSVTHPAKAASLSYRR
Outline: as §1

USP38 = target: T2, USP38 (UniProt Q8NB14)
T2 sequence (whole entry): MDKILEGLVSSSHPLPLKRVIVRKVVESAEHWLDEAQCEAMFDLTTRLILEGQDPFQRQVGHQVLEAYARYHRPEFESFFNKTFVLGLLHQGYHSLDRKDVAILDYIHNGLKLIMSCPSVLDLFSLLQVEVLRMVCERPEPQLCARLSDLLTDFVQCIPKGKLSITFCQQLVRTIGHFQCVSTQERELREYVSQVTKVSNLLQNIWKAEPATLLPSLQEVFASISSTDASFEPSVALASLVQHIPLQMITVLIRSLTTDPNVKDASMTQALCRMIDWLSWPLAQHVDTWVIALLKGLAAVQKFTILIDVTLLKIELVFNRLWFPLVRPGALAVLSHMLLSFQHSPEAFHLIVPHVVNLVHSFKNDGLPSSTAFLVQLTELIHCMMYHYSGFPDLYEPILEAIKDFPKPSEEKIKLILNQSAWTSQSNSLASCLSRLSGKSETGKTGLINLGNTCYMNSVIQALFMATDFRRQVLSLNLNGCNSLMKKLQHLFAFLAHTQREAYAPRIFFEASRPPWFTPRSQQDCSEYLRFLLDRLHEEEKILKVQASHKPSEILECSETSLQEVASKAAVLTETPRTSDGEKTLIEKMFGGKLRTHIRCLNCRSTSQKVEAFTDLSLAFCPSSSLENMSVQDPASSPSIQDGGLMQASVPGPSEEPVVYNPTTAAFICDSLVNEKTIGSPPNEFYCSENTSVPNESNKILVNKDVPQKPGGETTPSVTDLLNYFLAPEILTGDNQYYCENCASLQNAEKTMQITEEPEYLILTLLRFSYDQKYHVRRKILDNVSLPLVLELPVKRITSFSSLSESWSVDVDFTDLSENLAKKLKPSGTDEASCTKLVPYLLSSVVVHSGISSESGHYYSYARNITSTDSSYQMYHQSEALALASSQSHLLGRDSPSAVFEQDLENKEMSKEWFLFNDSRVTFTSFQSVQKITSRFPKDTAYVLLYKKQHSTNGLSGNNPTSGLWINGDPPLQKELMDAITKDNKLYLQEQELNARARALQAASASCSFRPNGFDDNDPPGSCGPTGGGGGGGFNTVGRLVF
Outline: as §1

USP39 = target: T3, USP39 (UniProt Q53GS9)
T3 sequence (whole entry): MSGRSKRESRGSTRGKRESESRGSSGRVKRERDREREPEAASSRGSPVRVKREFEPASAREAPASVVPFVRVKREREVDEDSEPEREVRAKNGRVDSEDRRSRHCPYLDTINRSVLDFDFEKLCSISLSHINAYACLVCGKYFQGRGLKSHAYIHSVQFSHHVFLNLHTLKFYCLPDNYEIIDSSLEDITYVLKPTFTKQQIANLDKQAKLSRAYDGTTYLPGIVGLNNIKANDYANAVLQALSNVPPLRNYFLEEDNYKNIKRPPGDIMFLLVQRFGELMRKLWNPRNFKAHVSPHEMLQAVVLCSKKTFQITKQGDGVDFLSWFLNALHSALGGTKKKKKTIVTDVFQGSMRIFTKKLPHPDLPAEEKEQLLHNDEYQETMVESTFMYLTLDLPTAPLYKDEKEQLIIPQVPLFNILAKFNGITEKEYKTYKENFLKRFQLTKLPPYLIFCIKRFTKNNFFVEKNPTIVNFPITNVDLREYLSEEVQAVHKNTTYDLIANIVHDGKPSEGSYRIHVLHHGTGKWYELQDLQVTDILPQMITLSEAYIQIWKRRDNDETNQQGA
Outline: as §1

USP4 = target: T4, USP4 (UniProt Q13107)
T4 sequence (whole entry): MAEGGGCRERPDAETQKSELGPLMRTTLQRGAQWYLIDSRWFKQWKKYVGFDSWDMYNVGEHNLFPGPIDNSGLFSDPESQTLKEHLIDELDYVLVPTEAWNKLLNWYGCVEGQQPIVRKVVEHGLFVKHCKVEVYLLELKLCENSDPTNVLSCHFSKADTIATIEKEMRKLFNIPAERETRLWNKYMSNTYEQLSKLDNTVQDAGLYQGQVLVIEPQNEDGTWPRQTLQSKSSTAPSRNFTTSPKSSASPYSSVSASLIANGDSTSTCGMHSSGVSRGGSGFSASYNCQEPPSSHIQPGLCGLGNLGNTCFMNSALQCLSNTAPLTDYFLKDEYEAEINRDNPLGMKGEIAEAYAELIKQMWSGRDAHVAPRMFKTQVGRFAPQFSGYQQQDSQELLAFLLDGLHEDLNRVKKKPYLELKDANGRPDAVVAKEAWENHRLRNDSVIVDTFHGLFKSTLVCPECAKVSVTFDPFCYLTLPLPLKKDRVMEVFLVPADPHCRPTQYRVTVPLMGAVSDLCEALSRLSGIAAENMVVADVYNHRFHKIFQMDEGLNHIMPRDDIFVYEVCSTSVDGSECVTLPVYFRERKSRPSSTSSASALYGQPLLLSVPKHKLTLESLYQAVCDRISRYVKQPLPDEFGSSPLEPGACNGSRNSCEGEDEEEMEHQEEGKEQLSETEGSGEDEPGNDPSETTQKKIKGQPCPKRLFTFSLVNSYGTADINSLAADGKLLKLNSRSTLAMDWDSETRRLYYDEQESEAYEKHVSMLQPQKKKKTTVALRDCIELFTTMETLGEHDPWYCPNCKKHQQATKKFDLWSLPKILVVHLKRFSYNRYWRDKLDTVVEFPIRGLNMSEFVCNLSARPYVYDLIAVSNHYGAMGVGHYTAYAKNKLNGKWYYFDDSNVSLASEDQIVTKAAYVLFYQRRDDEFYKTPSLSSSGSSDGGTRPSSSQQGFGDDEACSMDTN
Outline: as §1

Measured: log2 ratio of Biotin-Ahx-Ub-VS probe labelling

Chain of USP34 (Q70CQ2 whole entry, the tested form may be a part): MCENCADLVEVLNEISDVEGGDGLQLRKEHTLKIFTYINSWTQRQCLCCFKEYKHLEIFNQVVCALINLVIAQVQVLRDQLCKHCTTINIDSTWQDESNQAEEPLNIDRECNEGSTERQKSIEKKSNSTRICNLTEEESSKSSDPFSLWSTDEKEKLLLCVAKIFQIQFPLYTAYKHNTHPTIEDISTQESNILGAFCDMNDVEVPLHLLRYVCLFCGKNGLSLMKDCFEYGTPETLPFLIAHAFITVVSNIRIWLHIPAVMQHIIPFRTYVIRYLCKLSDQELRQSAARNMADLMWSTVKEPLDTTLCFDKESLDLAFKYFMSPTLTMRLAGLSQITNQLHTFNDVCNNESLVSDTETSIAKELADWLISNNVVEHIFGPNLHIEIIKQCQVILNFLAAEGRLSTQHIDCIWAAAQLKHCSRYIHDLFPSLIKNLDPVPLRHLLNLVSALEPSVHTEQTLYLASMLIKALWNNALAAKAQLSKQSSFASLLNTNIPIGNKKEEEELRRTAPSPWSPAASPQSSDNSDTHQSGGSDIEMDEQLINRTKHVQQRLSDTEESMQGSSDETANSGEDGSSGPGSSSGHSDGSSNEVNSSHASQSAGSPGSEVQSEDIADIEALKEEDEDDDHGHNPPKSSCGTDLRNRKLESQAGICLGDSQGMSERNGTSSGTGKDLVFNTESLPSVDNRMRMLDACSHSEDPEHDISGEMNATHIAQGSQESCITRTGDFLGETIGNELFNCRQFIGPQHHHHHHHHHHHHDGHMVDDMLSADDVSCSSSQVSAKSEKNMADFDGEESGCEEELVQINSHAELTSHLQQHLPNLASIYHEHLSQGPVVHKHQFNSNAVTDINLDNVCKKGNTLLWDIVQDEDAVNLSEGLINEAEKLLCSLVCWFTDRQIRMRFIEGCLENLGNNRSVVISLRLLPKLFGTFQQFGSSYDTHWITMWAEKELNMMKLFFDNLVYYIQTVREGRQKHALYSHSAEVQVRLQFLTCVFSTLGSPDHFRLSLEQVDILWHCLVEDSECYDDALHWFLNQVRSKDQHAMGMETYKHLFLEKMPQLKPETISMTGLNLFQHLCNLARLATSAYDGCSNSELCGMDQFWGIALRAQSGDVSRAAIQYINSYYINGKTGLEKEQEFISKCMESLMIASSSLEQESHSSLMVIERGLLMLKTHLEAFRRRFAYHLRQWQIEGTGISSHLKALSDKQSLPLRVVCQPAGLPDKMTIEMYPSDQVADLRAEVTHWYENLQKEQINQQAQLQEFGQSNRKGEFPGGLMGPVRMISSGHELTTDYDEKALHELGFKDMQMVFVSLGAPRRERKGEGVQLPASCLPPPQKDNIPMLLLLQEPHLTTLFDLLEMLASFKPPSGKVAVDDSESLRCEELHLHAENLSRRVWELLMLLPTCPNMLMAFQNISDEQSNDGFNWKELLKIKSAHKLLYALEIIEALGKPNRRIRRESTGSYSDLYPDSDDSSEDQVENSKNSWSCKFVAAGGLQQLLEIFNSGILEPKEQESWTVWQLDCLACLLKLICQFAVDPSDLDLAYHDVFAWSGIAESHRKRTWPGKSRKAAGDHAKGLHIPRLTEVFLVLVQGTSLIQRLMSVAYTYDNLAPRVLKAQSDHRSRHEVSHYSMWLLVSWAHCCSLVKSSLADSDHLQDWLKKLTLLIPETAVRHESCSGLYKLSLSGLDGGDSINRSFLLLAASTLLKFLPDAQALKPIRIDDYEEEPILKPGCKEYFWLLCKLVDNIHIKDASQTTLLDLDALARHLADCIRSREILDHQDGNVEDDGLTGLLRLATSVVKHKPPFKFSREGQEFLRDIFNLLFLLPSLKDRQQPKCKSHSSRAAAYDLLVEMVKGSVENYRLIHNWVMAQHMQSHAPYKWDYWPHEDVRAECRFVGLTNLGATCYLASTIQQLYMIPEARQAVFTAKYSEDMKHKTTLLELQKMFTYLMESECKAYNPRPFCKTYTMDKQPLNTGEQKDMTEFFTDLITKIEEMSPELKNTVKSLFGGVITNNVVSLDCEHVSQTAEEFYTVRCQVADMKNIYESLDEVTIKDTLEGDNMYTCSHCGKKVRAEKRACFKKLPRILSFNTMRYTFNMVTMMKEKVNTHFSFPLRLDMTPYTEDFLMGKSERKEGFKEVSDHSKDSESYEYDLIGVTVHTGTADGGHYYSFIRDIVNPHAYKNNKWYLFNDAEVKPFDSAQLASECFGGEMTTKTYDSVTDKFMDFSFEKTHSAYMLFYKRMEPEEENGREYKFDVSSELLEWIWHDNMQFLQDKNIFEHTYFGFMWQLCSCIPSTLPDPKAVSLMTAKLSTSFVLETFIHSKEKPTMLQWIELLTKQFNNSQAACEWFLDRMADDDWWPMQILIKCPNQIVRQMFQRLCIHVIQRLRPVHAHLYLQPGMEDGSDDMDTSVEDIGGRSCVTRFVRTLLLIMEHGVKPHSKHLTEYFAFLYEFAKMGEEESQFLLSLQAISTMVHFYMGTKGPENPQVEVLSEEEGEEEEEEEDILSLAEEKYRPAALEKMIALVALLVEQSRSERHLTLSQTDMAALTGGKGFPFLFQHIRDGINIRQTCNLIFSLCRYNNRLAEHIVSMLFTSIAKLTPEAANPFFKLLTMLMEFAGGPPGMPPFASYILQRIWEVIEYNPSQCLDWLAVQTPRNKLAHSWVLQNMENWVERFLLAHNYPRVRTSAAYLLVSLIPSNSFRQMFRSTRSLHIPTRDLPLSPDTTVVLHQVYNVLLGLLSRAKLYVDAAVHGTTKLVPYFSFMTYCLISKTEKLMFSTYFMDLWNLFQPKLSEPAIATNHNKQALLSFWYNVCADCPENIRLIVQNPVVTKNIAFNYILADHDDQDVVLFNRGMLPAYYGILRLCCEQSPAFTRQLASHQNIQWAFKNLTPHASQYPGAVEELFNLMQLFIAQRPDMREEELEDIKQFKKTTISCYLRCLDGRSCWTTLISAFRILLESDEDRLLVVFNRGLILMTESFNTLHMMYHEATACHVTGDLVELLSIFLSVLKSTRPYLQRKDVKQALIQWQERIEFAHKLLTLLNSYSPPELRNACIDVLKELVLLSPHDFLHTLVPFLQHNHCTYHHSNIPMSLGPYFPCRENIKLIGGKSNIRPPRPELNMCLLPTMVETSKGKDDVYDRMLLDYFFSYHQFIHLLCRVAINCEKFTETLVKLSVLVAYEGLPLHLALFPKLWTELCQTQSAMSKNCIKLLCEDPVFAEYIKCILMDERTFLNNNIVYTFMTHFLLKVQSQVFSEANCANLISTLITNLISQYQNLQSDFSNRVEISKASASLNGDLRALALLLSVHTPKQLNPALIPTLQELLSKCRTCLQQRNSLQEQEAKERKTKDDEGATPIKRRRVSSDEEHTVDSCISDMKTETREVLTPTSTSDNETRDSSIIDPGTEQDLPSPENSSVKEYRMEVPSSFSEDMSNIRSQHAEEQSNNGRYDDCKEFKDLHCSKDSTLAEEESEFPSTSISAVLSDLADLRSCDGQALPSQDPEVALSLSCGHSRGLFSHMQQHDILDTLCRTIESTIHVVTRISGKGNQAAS

CC(c1ccccc1)N(C)C(=O)CCl (stereo not given)
inactive: USP34 -0.323 | USP36 -0.306 | USP38 -0.0902 | USP39 -0.413 | USP4 -0.289
